test system: VDR:RXRa (NR concentration 270 nM, RXRa partner concentration 90 nM); experiment: PBM binding z-score (relative to random genomic background probes); higher = stronger binding; sequences stand for … in GC…GCGATTGACAGCGTAGAATGAAGG
Procedure: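 Protein-binding microarray (Agilent 4x180K custom design, double-stranded 60-nt probes: 5' GC cap, 34-nt variable region, 24-nt constant primer region; full probe sequence given). Purified or IVT nuclear receptor:RXRα heterodimers (3:1 NR:RXRα, mostly 270:90 nM) or homodimers were incubated for 1 h in PBS with 2% milk and no ligand, then detected with Alexa488 antibodies. Fluorescence from o1-orientation probes (~5 replicates averaged) was converted to z-scores against 500 random hg19 background probes. Variable regions are seed direct-repeat (DR0–DR5) sites, all their single-nucleotide variants and half-site ablations.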

Sequence	PBM binding z-score
TAGCCTAGGTCATGGGCTAGTATACCACGCGAAC	1.72
ATGGAAAGGTCGAAGGTGAGTATACCCACCCGAA	2.81
CTCGAAAGGTCGGTTGAGGTGAATATACGGATAA	2.79
TCTTGTAGATCAGCAGGATAAGAAAGCTGGCCAA	-0.113
CTACCAAGGTGAACACGGTCGTTGATTACTATTC	3.01
AGAATGAGGTTATTAAGATCAAGGAATTGCGGTC	3.11
GGAACGAAGGCAAGTTGATAGCAGAGTTTGATGG	-0.696
AGAATGAGGTTCAGATCAGGGAAACAGAATACAT	0.949
TCTTGTAGAACAACAGGAGGTTAAGAAAGATCGA	0.492
TCAGGCAGGTGAAGGTAACTCAGGTACGCAGTCG	0.269
TCAGACAGGTGAAGGTAGCTCAGGTACGCAGTCG	0.353
CGTCCATGGTCAGAGAGGTCAGTGAATGCCGAGT	4.63
CTTACTGGGCCAAAAAGGTCATTGATGCCGATAA	4.92
ATATGTAGGTTACATCCGGGTCATGCAGGCTATG	3.8
TCATATCGGTAATACAGGTGAAAGTCGGCATCTA	0.66
CCTACTGGGCCAGAGGTCATTGATTCCAATGCTC	4.47
TCTATTAGCTGAAGGGCAACCGACGAGTCCGTTT	0.475
CGTCCAAGGTCAGAGAGGTCAGTAAATGCCGAGT	7.22
CAAACTAGGTCACCGGAATGTCAAAGTCCGCATG	3.06
ATATGTTGGTTACATCCGGGTCATTCAGGCTATG	3.42

Sequence	PBM binding z-score
GGAACGAGGGCATTCGGGTTGATAGCATGGCGAT	4.61
TCTGCTAGGTCAGTTGGTCGGCTAACGAGCTGCC	0.0498
TTACCAAGGTGAAAGTTCGTTGATGCACGCCTTG	2.12
CGAACTAGGTCAGAACAGGACAGGGAAGGATGAT	0.511
CAAACTAGGTCACCGGAAGCTCAAAGTCCGCATG	2.23
CCAGACAGGTGAGAAAGTAACTCAGCCTCGATTA	0.0167
CCGACTGGGGCAGAAAGGTGACCATACCATCCGG	-0.31
ACAGACAGGTGATGACGGTAACTCAGGCTATCAT	-0.308
ATATGTAGGTTACTTCCGGGTCATTCAGGCTATG	3.93
TCATATAGCTAAAGGTGAAAGTCGAACGATATGA	0.865
ATCTCTAGGTAAAGATAGTTGAGTGAATGCAAAT	0.375
TCATATGGGTAAAGGTGAAAGTCGAACGATATGA	0.608
ATATGTAGGTTGCATCCGGGTCATTCAGGCTATG	3.47
TCGAGTAAGTTACCAATGGGGCATTCAGCTTTCT	0.0279
CCGACTGGGGCAGAAAGGTTACCGTACCATCCGG	0.919
AGAATGAGGTTACCAAAGAGCAGGGAAACGCTTG	1.05
ACTATTAGTTGACTTAGGGCGACCGATACGACGC	0.175
CGTCAAAGTTCAACTAAGGTGACGTAAAGCACGC	4.87
CGTCCAAGGTCAGCAGGTTAGTGAAAGCGACGTG	4.07
GCTCGGAGGAGAAGGTCAGAGCTTTGTCCGTAGA	0.324

Reference: the supplement of paper PMC6555819
